Active and inactive are the calls of the source. The call rests on the fitted dose curve; in most records, active means well fitted curve in the direction sought with a large enough effect; inactive means flat fitted curve, though single readings scatter.

A short description of the assay: Quantitative high throughput screen for delayed death inhibitors of the malarial parasite plastid: Hit Validation with 3D7 at 96 hr using Flow Cytometry. The following applies: P. falciparum 3D7 in erythrocytes, SYBR/MitoTracker flow cytometry. The text has this:
The goal of this screen is to discover new antimalarial compounds that act by inhibiting the development of the apicoplast organelle in the malarial parasite Plasmodium falciparum. Some antibiotics, such as azithromycin and tetracycline, are known to interfere with the apicoplast translational machinery, and have a potent antimalarial effect. […] We developed a cell-based quantitative high throughput screen that leverages this "delayed death" phenotype to enrich for compounds that target the apicoplast. To detect small molecules that cause the delayed death phenotype, erythrocytes infected with firefly luciferase-expressing parasites were incubated with compounds for either one or two generations, corresponding to 48 and 96 hours, respectively. Growth inhibition was detected by a decrease in luciferase activity. Compounds that inhibited parasite growth in the second generation at least five-fold more potently than in the first generation were defined as delayed death inducing. These compounds were selected for confirmatory screening using a flow cytometry based assay. This hit validation assay used the 3D7 cell line and measured at 96 hours. NIH Molecular Libraries Probe Production Network [MLPCN] NIH Chemical Genomics Center [NCGC] MLPCN Grant: R21 NS059500 Assay Provider: David Fidock and Eric Ekland, Columbia University
Test compounds were diluted in 20 microliters of complete media (RPMI 1640 with 0.5% w/v Albumax (GIBCO), 24 mM sodium bicarbonate (Sigma) and 10 ug/mL gentamycin (Gibco)) in clear 384-well plates (Greiner). All liquid handling was conducted using a Bio Tek Precision 2000 pipetting system. Twenty microliters of infected erythrocytes, 0.2% parasitemia (for 48 hour time points) or 0.1% parasitemia (for 96 hour time points) were added to the compound dilutions (1% hematocrit, final concentration; 40 microliters, total culture volume). The assay plates were incubated for 48 hours, or 96 hours, at 37 masculine C in a humidified chamber (Billups- Rothenberg, Del Mar, CA, USA), gassed with 5%CO2/5%O2/ 90%N2. After two generations (96hours), 5 microliters of culture were harvested and transferred to a second 384 well plate for fluorescent staining. Samples were stained with 30 microliters of 2 x SYBR Green I (Invitrogen) and 150nM MitoTracker Deep Red (Invitrogen) diluted in 0.9% NaCl, 0.2% dextrose (Baxter) supplemented with 2.5% Fetal Calf Serum (Gibco) (saline/FCS). Mature erythrocytes lack nuclei and mitochondria, therefore only parasitized erythrocytes retain the SYBR Green I and MitoTracker Deep Red. After 30 minutes at 37 masculine C, the stained cells were diluted in an additional 60 microliters of saline/FCS. The samples were harvested directly from the 384 well plate using a Hypercyt High Capacity Flow Platform (Intellicyt) paired with a C6 Flow Cytometer (Accuri). The flow cytometry files were analyzed using FlowJo software (FlowJo).
Take `O=C(CSc1ccc(-c2cccnc2)nn1)Nc1ccccc1C(F)(F)F`: the Potency is 4.65 µM (active).

On to `COc1ccc(C(=O)N2CCN(S(=O)(=O)c3ccc(C)cc3C)CC2)cc1OC`, for which the Potency is 45.8 µM (active).

The record behind these values is PubChem BioAssay AID624335 (National Center for Advancing Translational Sciences (NCATS), 2012).
